Source: PubChem BioAssay (several laboratories)
Sampled rows, rich in hits. Any-hit rate of the full collection: about 4.6%.
tim10-1 inh: tim10-1 yeast growth inhibition. AID 463190. S. cerevisiae tim10-1 ts strain growth, BacTiter-Glo, 24 h. inhibition, % at 20 µM. 2.2% of 330,000 active;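 active = inhibition of at least 40%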;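 note: mutant grown at 25 °C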
V-ATPase pH: alters yeast V-ATPase proton transport; S. cerevisiae, pHLuorin cytosolic pH fluorescence; response, % at 10 µM; 0.37% of 350,000 active; in the data active = response mostly above about 7.3%, no sharp cut-off; inactive = mostly below about 5.4%; note: actives read high
tim23-1 inh: tim23-1 yeast growth inhibition | 1.3% of 330,000 active | S. cerevisiae tim23-1 growth, BacTiter-Glo luminescence, 24 h | inhibition, % at 20 µM;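 active = growth inhibition of the mutant yeast at or above 50%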;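 note: temperature-sensitive mutant grown at 25 °C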
PfHsp90 set2: inhibits growth of yeast expressing Plasmodium falciparum Hsp90. AID 504621. S. cerevisiae expressing PfHsp90, BacTiter-Glo ATP, 48 h; yeast lacking PDR1 and PDR3 efflux regulators. inhibition, % at 9.4 µM. 0.32% of 310,000 active;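 active = every replicate shows inhibition above about 80%, whatever the replicate mean, limit read from the data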
SKKanGAS inh: SKKanGAS growth inhibition. S. pyogenes SKKanGAS, kanamycin growth, BacTiter-Glo, 6 h. 1.3% of 300,000 active. inhibition, % at 7.5 µM;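 active = mean replicate score, as percent of positive control median, at least 50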;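 note: strain carries kanamycin resistance gene driven by streptokinase promoter and grows in 40 µg/ml kanamycin; loss of luminescence reflects streptokinase promoter inhibition or plain growth inhibition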
TIM10 inh: growth inhibitors of TIM10 yeast strain. S. cerevisiae TIM10 strain growth, BacTiter-Glo luminescence, 24 h. inhibition, % at 10 µM. 1.4% of 330,000 active. AID 463195;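 active = inhibition of 40% or more at the single tested concentration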;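 note: wild-type TIM10 isogenic control strain grown at permissive 25 °C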
tim10-1 confirm: confirmation of tim10-1 mutant yeast growth inhibitors. S. cerevisiae tim10-1 ts strain growth, BacTiter-Glo, 24 h. shares compounds with tim10-1 inh. inhibition, % at 20 µM. 56% of 7,400 active;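 active = inhibition of yeast growth at or above a set limit in either of two repeat tests at 20 µM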;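 note: tim10-1 mutant grown at permissive 25 °C to find synthetic lethal compounds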
Large screens that a line does not name were inactive (follow-up assays come after a bar, where shown).

Cc1cc(C(=O)C(C)OC(=O)c2ccc(NC(=O)CC#N)cc2)c(C)n1-c1ccccc1 (stereo not drawn)	tim10-1 inh 42 | tim10-1 confirm inactive
C=CCNC(=S)NNC(=O)c1cccn(Cc2ccc(Cl)cc2Cl)c1=O	tim10-1 inh 47 (no result: PfHsp90 set2) | tim10-1 confirm inactive
COc1ccc(-c2cn3c4c(sc3n2)CCCC4)cc1	tim10-1 inh 41.4 | tim10-1 confirm inactive
Cc1ccc(N=CC2=C(O)CC(c3ccccc3Cl)CC2=O)cc1 (stereo not drawn)	none (no result: PfHsp90 set2)
O=C(CCC1CCCNC1)c1ccccc1 (stereo not drawn)	none (no result: V-ATPase pH, PfHsp90 set2)
C[C@H](CO)N1C[C@H](C)[C@@H](CN(C)Cc2ccccc2)Oc2c(NS(=O)(=O)c3cn(C)cn3)cccc2C1=O	none (no result: SKKanGAS inh)
CN(C)C(=O)c1cc(Cl)ccc1Sc1cc(Cl)ccc1Cl	none
CCOC(=O)c1cnc2c(OC)cccc2c1Nc1ccc2c(c1)OCCO2	tim10-1 inh 44.3 | tim10-1 confirm 32.2
CN(C)CCN(C(=O)/C=C/c1cccs1)c1nc2ccc(F)cc2s1	tim10-1 inh 44.4 | tim10-1 confirm 35.4
CC(C)(C)c1ccc(NC(=O)CNC2CCCc3ccccc32)cc1 (stereo not drawn)	tim10-1 inh 41.7 | tim10-1 confirm inactive
c1ccc(C(NCCNC(c2ccccc2)c2ccccc2)c2ccccc2)cc1	tim10-1 inh 43, SKKanGAS inh 105 | tim10-1 confirm inactive
COc1ccc(N2CCN(C(=O)COC(=O)Cc3c(F)cccc3Cl)CC2)cc1	tim10-1 inh 45.0 | tim10-1 confirm inactive
COc1ccc(C(=O)N/C(N)=N/c2nc3ccccc3o2)cc1	none
COc1ccc(OCC(=O)OCC(=O)Nc2ccc3[nH]c(=O)[nH]c3c2)cc1	none (no result: SKKanGAS inh)
FC(F)(F)c1nnc2c(Sc3ccccn3)nc3ccccc3n12	tim10-1 inh 55 (no result: PfHsp90 set2) | tim10-1 confirm 35
COC(=O)c1ccccc1NC(=O)CN1CCOCC1	none (no result: PfHsp90 set2)
C/C(=N\Nc1cc(C(F)(F)F)ccc1Cl)c1ccccc1O	tim10-1 inh 47 | tim10-1 confirm 38
CCOC(=O)c1c(NC(=S)N2CCN(C)CC2)sc(C)c1-c1ccccc1	tim10-1 inh 43, SKKanGAS inh 50 | tim10-1 confirm 31
COc1cc(C2=NOC(C(=O)N3CCCc4ccccc43)C2)cc(OC)c1OC (stereo not drawn)	tim10-1 inh 40.1 | tim10-1 confirm inactive
COc1ccc(C(NC(C)=O)c2ccc3cccnc3c2O)c(OC)c1 (stereo not drawn)	none (no result: PfHsp90 set2)
COc1nc(Nc2ccccc2)nc(OC)n1	none
CCCC[C@@H]1C[C@H]1[C@@H](NC(=O)c1ccccc1)c1ccccc1C(F)(F)F	none
Cc1cc(-c2nc3ccccc3o2)c2ccccc2n1	tim10-1 inh 40.8 (no result: PfHsp90 set2) | tim10-1 confirm inactive
Cc1ccc(F)c(NC(=O)c2ccc(Cn3cc(Cl)cn3)cc2)c1	none
Cc1cccc(-c2cc(C(=O)Nc3cccnc3)c3ccccc3n2)c1	tim10-1 inh 40 | tim10-1 confirm inactive
O=C(CSc1nnc(-c2ccc(O)cc2)o1)N1CCOCC1	none
C[C@H]1CN([C@@H](C)CO)C(=O)CCCn2nncc2CO[C@@H]1CN(C)C(=O)c1ccc2ccn(C)c2c1	none (no result: tim10-1 inh, tim23-1 inh, PfHsp90 set2, SKKanGAS inh, TIM10 inh)
CC(C)(C)C(=O)/C=c1\[nH]c(=O)/c(=C\c2ccccc2F)s1	none
O=C(O)/C=C\c1cn(-c2ccccc2)nc1-c1cc2ccccc2o1	PfHsp90 set2 inconclusive
NS(=O)(=O)c1ccc(NC(=O)COC(=O)CNC(=O)C23CC4CC(CC(C4)C2)C3)cc1	none
Cc1ccccc1CSCCNC(=S)Nc1ccccc1	tim10-1 inh 45.4 | tim10-1 confirm inactive
O=C(NC1CCOc2ccccc21)c1ccc(Cl)nc1 (stereo not drawn)	none
CCc1cccc(C)c1NC(=O)COC(=O)c1c2c(nc3ccccc13)/C(=C\c1cccs1)CCC2	none
COc1ccc(/C=C2\SC(N3CCCCC3)=NC2=O)cc1	tim10-1 inh 47.4 | tim10-1 confirm 43.5
C[C@H](NC(=O)c1ccc(Cl)cc1)C(=O)NNC(=O)c1cccs1	none (no result: SKKanGAS inh)
O=C1CC(c2ccccc2Cl)CC(O)=C1C=Nc1ccccc1 (stereo not drawn)	tim10-1 inh 44 | tim10-1 confirm 41
CC(C)(C)CC(=O)Nc1ccc(Nc2ccccc2)cc1	none
COc1cnc(-c2ccccn2)nc1Sc1ccccc1Cl	tim10-1 inh 46.6 (no result: PfHsp90 set2) | tim10-1 confirm 33.8
O=C(Nc1cccnc1)c1cn(-c2ccccc2)nc1-c1cccs1	tim10-1 inh 43 | tim10-1 confirm 43
CCN(CC)C(=O)c1c2c(nc3ccccc13)-c1ccccc1CC2	tim10-1 inh 41.6 | tim10-1 confirm inactive
COC(=O)c1c(NC(=O)COC(=O)CCNS(=O)(=O)c2ccccc2)sc(C)c1C	none
CCn1ncc(Br)c1C(=O)Nc1c(C)nn(Cc2c(F)c(F)c(F)c(F)c2F)c1C	none (no result: SKKanGAS inh)
CCCOC(=O)c1c(-c2ccc(C)cc2C)csc1NC(=O)C1C2CCC(O2)C1C(=O)O (stereo not drawn)	none
O=C(O)c1ccc2c(c1)C(=O)N(CCc1c[nH]c3ccccc13)C2=O	tim10-1 inh 98 | tim10-1 confirm inactive
COc1ccc(Br)c(-c2nnc(CS(=O)(=O)c3ccccc3)o2)c1	tim10-1 inh 46 | tim10-1 confirm 39
Cc1cc(C)nc(NC(=O)Nc2ccc(F)cc2F)n1	none
CS(=O)(=O)N(CC(=O)NC1CC2CCC1C2)c1ccc(Oc2ccccc2)cc1 (stereo not drawn)	none
COc1ccc(-c2nnc(SCC(=O)NC(=O)Cc3ccccc3)n2C)cc1	none (no result: SKKanGAS inh)
CN1CCN(c2ccccc2NC(=O)c2ccc(-c3cccc(Cl)c3)o2)CC1	tim10-1 inh 60 | tim10-1 confirm 47
C/C(=N\NC(=O)C(c1ccccc1)c1ccccc1)c1ccc(O)cc1	none
CCc1ccc(OCC(=O)Nc2ccc(S(=O)(=O)N3CCOCC3)cc2)cc1	none (no result: PfHsp90 set2) | tim10-1 confirm 33
COC(=O)C1=C(C)NC(C)=C(C(=O)O[C@@H]2CCCN(Cc3ccccc3)C2)[C@@H]1c1cccc([N+](=O)[O-])c1	tim10-1 inh 44.7 | tim10-1 confirm inactive
CCCn1c(CC)nc([N+](=O)[O-])c1S(=O)(=O)c1ccccc1	tim10-1 inh 54.2 | tim10-1 confirm 43.3
Cc1cc(C)n(S(=O)(=O)c2cc(Cl)ccc2Cl)n1	tim10-1 inh 40 | tim10-1 confirm inactive
CCOC(=O)c1cn[nH]c1NC(=S)Nc1ccc(Cl)cc1	tim10-1 inh 41 (no result: PfHsp90 set2) | tim10-1 confirm inactive
O=c1c2ccccc2c2ccccc2c(=O)n1Nc1ccccc1	none (no result: tim10-1 inh, tim23-1 inh, PfHsp90 set2, SKKanGAS inh, TIM10 inh)
Cc1ccc(NS(=O)(=O)c2cccc3nsnc23)cc1	none
O=C(COc1ccc(S(=O)(=O)NC2CCCCC2)cc1)N1CCN(c2cccc(Cl)c2)CC1	tim10-1 inh 46 | tim10-1 confirm inactive
CC(C)CN1C(=O)/C(=C/c2ccco2)NC1=S	none
